Giardia killer: Giardia lamblia killing. Giardia lamblia trophozoite viability. hit rate 0.15% among 340,000. activity change, % at 7.66 µM, hits read low. AID 540267; in the data active means activity change below about -80%; inconclusive means between about -30% and that limit;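 further: parasites exposed to compound for two days anaerobically before the ATP read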
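Media and compound were dispensed first, then trophozoites at 100 cells/well; plates sat 48 hrs at 37 deg C without oxygen before ATP luminescence reagent was added and read after 15-30 min at room temperature.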
ELG1 repair inh: inhibitors of ELG1-dependent DNA repair in HEK293T cells | Potency, µM (doses to about 46.1 µM), actives largely listed as inhibitors | hit rate 2.3% among 330,000 | HEK293T ELG1-luciferase reporter, luminescence, 16 h; DNA damage induced by 5-fluorouridine | AID 504467; further: nearly all actives have a fitted effect of over 55% in size
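Overnight (16 hr) co-exposure of 2,000 cells/well to 5-fluorouridine and compound at 37 °C preceded detection. Luciferase was quantified via ONE-Glo luminescence; loss of signal denotes inhibition.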
p53 reactivator: mutant p53 re-activation in reporter cells; H1299 p53-A138V BP100-luciferase reporter, luminescence, 24 h; Potency, µM (doses to about 92.2 µM), hits mostly activators; hit rate 0.063% among 320,000; AID 504706; further: nearly all actives have a fitted effect of over 45% in size
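H1299 (p53-null), stable ts p53-A138V + BP100-Luc; 1000 cells/well, Opti-MEM/10% FBS; cpd 4 pt, 1:5; 24 h, 37 deg C, 5% CO2; detection reagent 10 min RT; luminescence.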
BRCA1 expr act: activators of BRCA1 expression; MCF7-BRCA1-FFLuc reporter, luminescence, 48 h; response scale: scaled: vehicle 0%, 10 µM genistein 100%; Potency, µM (titrated, usually from 46.1 µM), most hits filed as activators; hit rate 1.1% among 380,000; further: nearly all actives have a fitted effect of over 80% in size
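Activators of BRCA1 expression were detected as increased firefly luciferase luminescence in engineered MCF7 cells after 48 h compound incubation. Signals were scaled to genistein 10 microM as full activation.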
VP16 counter: inhibits Gal4-VP16 luciferase reporter, ROR gamma counter-screen | AID 2546 | hit rate 3.5% among 310,000 | Potency, µM (highest dose often 53.6 µM), usual class: inhibitors | Drosophila S2 Gal4-VP16 UAS-luciferase, luminescence, 20 h;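 further: Gal4-VP16 expression switched on by copper sulfate through the metallothionein promoter; nearly all actives have a fitted effect of over 50% in size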
RORg inh: blocks mouse ROR gamma transcriptional activity. P51450. Drosophila S2 Gal4-RORgamma UAS-luciferase reporter, 20 h. Potency, µM (doses to about 53.6 µM), most hits filed as inhibitors. hit rate 5.4% among 310,000; further: nearly all actives have a fitted effect of over 60% in size
Target sequence (P51450 whole entry, looked up, the tested form may be a part): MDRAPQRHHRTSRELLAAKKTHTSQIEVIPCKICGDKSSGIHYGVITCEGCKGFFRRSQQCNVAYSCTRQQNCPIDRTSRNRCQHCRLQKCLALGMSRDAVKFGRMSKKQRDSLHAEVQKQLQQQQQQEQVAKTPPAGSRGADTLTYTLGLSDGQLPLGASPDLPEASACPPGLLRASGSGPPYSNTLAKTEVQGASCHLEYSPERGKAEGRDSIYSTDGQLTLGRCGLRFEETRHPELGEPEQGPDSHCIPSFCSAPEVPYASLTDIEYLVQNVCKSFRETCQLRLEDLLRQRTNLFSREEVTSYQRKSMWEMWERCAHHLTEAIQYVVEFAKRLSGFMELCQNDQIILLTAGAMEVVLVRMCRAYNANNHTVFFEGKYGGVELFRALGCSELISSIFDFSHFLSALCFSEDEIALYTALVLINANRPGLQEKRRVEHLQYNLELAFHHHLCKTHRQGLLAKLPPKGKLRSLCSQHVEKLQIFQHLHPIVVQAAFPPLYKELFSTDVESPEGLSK
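Drosophila S2 cells stably expressing Gal4-DBD/mouse RORγ fusion under metallothionein promoter plus UAS-luciferase; compound 1 h, then 700 uM CuSO4 induction for 20 h at ambient temperature; inhibition read as reduced luminescence.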
Of the large screens only hits and unclear results are named; the others gave an inactive call; ! = not active in a repeat. A selection: hits, their analogues and other compounds. The true share with any hit is near 7.6%. Unless noted, the call rests on the fitted dose curve; in most records, active means well fitted curve in the direction sought with a large enough effect; inconclusive means small, poorly fitted or top-dose-only effect, or another doubt; inactive means no such curve, though single readings can be large; an effect the other way counts as inactive or inconclusive.

Oc1ccc(Br)cc1-c1n[nH]c(=S)n1Cc1ccccc1	RORg inh 10µM
O=C(NCCc1cccs1)c1cccs1	ELG1 repair inh inconclusive, p53 reactivator inconclusive, BRCA1 expr act 6.31µM
CCC(CO)n1c(=S)[nH]c2cc(OC)c(OC)cc2c1=O (stereo not drawn)	VP16 counter inconclusive, RORg inh 11µM
CCOc1ccc(Cc2nccc3cc(OCC)c(OCC)cc23)cc1OCC	VP16 counter 16µM! (no result: Giardia killer, ELG1 repair inh, p53 reactivator, BRCA1 expr act)
CN(C)c1ccc(/C=N/n2ncc3ccccc32)cc1	ELG1 repair inh inconclusive, p53 reactivator inconclusive, VP16 counter 7.1µM, RORg inh 0.71µM
O=C(Nc1ccc2c(c1)OCCO2)c1cccc(Br)c1	ELG1 repair inh inconclusive, BRCA1 expr act inconclusive
O=C(O)CCN(CCC(=O)O)c1nnc(SCc2ccccc2)s1	none
C/C(=C\c1ccccc1)C(=O)NCCc1ccccc1	ELG1 repair inh inconclusive, BRCA1 expr act inconclusive
O=C1CC2(CCN(C(=O)c3ccccc3[N+](=O)[O-])CC2)Oc2ccccc21	none (no result: VP16 counter, RORg inh)
c1ccc(CCc2ccccc2-c2nc(-c3cccnc3)no2)cc1	ELG1 repair inh inconclusive, RORg inh inconclusive
COc1ccc(-c2nc3ccccc3n2Cc2ccc(C(C)C)cc2)cc1	none (no result: Giardia killer, ELG1 repair inh, p53 reactivator, VP16 counter, RORg inh)
O=C(CCCn1c(SCc2cccc([N+](=O)[O-])c2)nc2ccccc2c1=O)NCC1CCCO1 (stereo not drawn)	RORg inh inconclusive
Cc1ccc(/C=N/n2nnnc2N)cc1	Giardia killer inconclusive, BRCA1 expr act 6.3µM (no result: ELG1 repair inh, p53 reactivator, VP16 counter, RORg inh)
CC12CC3CC(C)(C1)CC(C(=O)NC1=NCCS1)(C3)C2	VP16 counter 7.9µM, RORg inh 2.8µM
c1ccc2c(C3=NNC(=NC4CCCCC4)SC3)c[nH]c2c1	ELG1 repair inh inconclusive
CCOC(=O)N1CCN(c2ncnc3c2[nH]c2ccc(F)cc23)CC1	ELG1 repair inh 12µM, VP16 counter 7.1µM, RORg inh inconclusive
O=C(Nc1ccc(N2CCN(C(=O)c3ccco3)CC2)c(Cl)c1)c1cccnc1	Giardia killer inconclusive, ELG1 repair inh 6.51µM
CC(=O)NCCC(=O)Nc1ccc(C(N)=O)cc1	none
COCCN(C(=S)Nc1c(C)cccc1C)C(C)c1cccs1 (stereo not drawn)	VP16 counter inconclusive, RORg inh inconclusive
COc1ccc(/C=N\NC(=O)CCN2CCN(c3ccccc3)CC2)cc1OC	none
Cc1c(Cl)cccc1NC(=S)NNS(=O)(=O)c1ccc([N+](=O)[O-])cc1	VP16 counter 7.1µM, RORg inh 4.5µM
Cc1noc(/C=C/c2ccccn2)c1[N+](=O)[O-]	ELG1 repair inh 18.3µM (no result: p53 reactivator, VP16 counter, RORg inh)
CCOc1ccc(S(=O)(=O)N2CCC(C(=O)NCC3CCCO3)CC2)cc1 (stereo not drawn)	p53 reactivator inconclusive
CC(C)CN(CC(C)C)C(=O)COc1ccccc1C(N)=O	none
S=C1NC[C@H](c2ccccc2)N1CCCCC1CCCCC1	VP16 counter 3.2µM, RORg inh 0.45µM
CSc1ccc(C2(O)Cc3cccc[n+]3C2c2ccccc2)cc1 (stereo not drawn)	none
Cc1ccc2oc(C(=O)N(Cc3ccc(N(C)C)cc3)C3CCS(=O)(=O)C3)c(C)c2c1 (stereo not drawn)	none
COc1ccc2nc3oc(C(=O)N4CCCCC4)cc3cc2c1	ELG1 repair inh inconclusive, p53 reactivator inconclusive, BRCA1 expr act 7.1µM
Cc1ccc(O)c(Sc2cc(C)ccc2O)c1	VP16 counter 13µM, RORg inh inconclusive
CCC(CC)=N/N=C/c1c(O)n(CC)c2cc(C3=NNC(=O)CC3)ccc12	ELG1 repair inh 21µM, VP16 counter inconclusive, RORg inh inconclusive
COc1ccc(NC(=O)NNC(=O)C(C)Oc2ccc3ccccc3c2)cc1OC (stereo not drawn)	none
C[C@H]1[C@@H](c2ccccc2)Oc2ccc(Cl)cc2S(=O)(=O)N1Cc1ccc(F)cc1F	none (no result: ELG1 repair inh, p53 reactivator, VP16 counter, RORg inh)
Cc1ccccc1NC(=S)NC1CCCC1	VP16 counter 8.91µM, RORg inh 7.94µM
Cn1cnc([N+](=O)[O-])c1Sc1ncnc2nc[nH]c12	ELG1 repair inh 0.21µM, p53 reactivator inconclusive
COc1ccc(-n2nnc3c(SCC(=O)Nc4ccc5c(c4)OCCO5)ncnc32)cc1	p53 reactivator inconclusive, VP16 counter inconclusive, RORg inh 7.94µM (no result: Giardia killer, BRCA1 expr act)
S=c1[nH]nc(-c2ccc(Cl)cc2)n1-c1cccnc1	none
Cc1ccc(NC(=O)c2cc(N3C(=O)C=CC3=O)ccc2Cl)cc1C	ELG1 repair inh inconclusive, VP16 counter 7.94µM, RORg inh inconclusive
O=C(COc1ccccc1-c1ccccc1)N/N=C/c1ccc2ccccc2c1	RORg inh inconclusive
CCN(CC(=O)Nc1c(F)cccc1F)C(=O)C1=COCCO1	none (no result: VP16 counter, RORg inh)
COc1cccc(CN(CC(=O)NCC2CCCO2)C(=O)CCC(=O)Nc2cc(C)on2)c1 (stereo not drawn)	none
Cn1c(SCc2c(F)cccc2Cl)nnc1-c1cccs1	ELG1 repair inh inconclusive, p53 reactivator inconclusive, BRCA1 expr act 4µM
CCn1c(-c2ccc(OC)c(OC)c2)n[nH]c1=S	RORg inh 11.2µM
O=C1CS/C(=N/N=C2C3CC4CC(C3)CC2C4)N1	VP16 counter 3.2µM, RORg inh 4.5µM
CCNc1ccc(C(=O)OC(C(=O)NC(N)=O)C(C)C)cc1[N+](=O)[O-] (stereo not drawn)	none
CC(=O)OC[C@@H]1O[C@@H](O/N=C2/C[C@@H](O)[C@@H](O)[C@@H]3[C@@H]4C(=O)N(Cc5ccc6c(c5)OCO6)C(=O)[C@H]4CC[C@H]23)[C@H](OC(C)=O)[C@H](OC(C)=O)[C@@H]1OC(C)=O	none (no result: Giardia killer, ELG1 repair inh, p53 reactivator, BRCA1 expr act)
COCCN(C(=S)Nc1ccc(OC)cc1)C(C)c1cccs1 (stereo not drawn)	VP16 counter inconclusive, RORg inh 13µM
CC1=C(O)C(=O)OC1c1c(Cl)cccc1Cl (stereo not drawn)	none
O=C(CSc1nnc(NC(=O)c2ccc(S(=O)(=O)N3CCOCC3)cc2)s1)Nc1ccccc1C(F)(F)F	none
CC(=O)c1ccc(OC(C)C(=O)NC2CCCCC2C)cc1 (stereo not drawn)	ELG1 repair inh inconclusive, p53 reactivator inconclusive (no result: VP16 counter, RORg inh)
C=CCn1c(/N=C/c2ccc(N(C)C)cc2)nc2ccccc21	none
Cc1cccc(NC(=S)NNC(=O)c2csc(C)c2)c1	ELG1 repair inh inconclusive, p53 reactivator inconclusive, VP16 counter inconclusive, RORg inh 5.01µM
COc1ccc(C(=O)Nc2ccccc2C(N)=O)cc1	Giardia killer inconclusive, ELG1 repair inh inconclusive, p53 reactivator inconclusive, BRCA1 expr act 6.3µM
Cc1cc(C)cc(OCC(=O)Nc2cccc(-c3nnc(-c4ccco4)o3)c2)c1	ELG1 repair inh 21µM
